According to publication PMC4552634, “A New Set of Chemical Starting Points with Plasmodium falciparum Transmission-Blocking Potential for Antimalarial Drug Discovery” (PLoS ONE, 2015):
Hit rate of the full screen: of about 13,000 compounds, about 3,200 (25%) showed an effect of 50% or more. This is one part of the list.

system: P. falciparum stage V gametocytes; set-up: BacTiter-Glo ATP luminescence viability of purified stage V gametocytes in 384-well plates, per cent inhibition versus DMSO; details: 48 h, 5 µM; inhibitor

Row | Structure (SMILES) | % Inhibition [%]
1 | Cc1ccc(NC(=O)C2CCC2)cc1-c1ccc(C(=O)NCC2CC2)cc1 [TCMDC-138709] | -25.69
2 | CCOC(=O)c1c(C)noc1Nc1cccc(C)c1C [TCMDC-131454] | -30.94
3 | CCOc1ccc(OCC(=O)Nc2nc(-c3ccc(OC)cc3)c(C)s2)cc1 [TCMDC-124322] | 37.56
4 | CC12CC3CC(C)(C1)CC(Nc1nc(N4CCOCC4)nc4ccccc14)(C3)C2 [TCMDC-123862] | -97.33
5 | CCCNCc1ccc(-c2ccc(CN(Cc3cnc(C)cn3)C(=O)/C=C/c3ccccc3C)cc2)nc1 [TCMDC-141545] | 35.86
6 | O=C(c1ccc(Br)o1)N1N=C(c2cccs2)CC1c1ccc(Br)cc1 (stereo not drawn) [TCMDC-125623] | 10.04
7 | O=c1cc(NCCCNCc2cc(Cl)cc(Cl)c2OCc2ccc(Cl)cc2)[nH]c2ccccc12 [TCMDC-139604] | -52.63
8 | COc1ccc2nccc([C@@H](O)CN3CCC(NCc4cc5ccccc5[nH]c4=O)CC3)c2c1 [TCMDC-140759] | 15.99
9 | Cc1ccc(C)c(Cn2ccc3nc(Cl)nc(Cl)c32)c1 [TCMDC-137818] | 13.19
10 | Cc1nc(-c2cccc(C(=O)N(Cc3cncn3Cc3cccc(C(F)(F)F)c3)CC3CC3)c2)cs1 [TCMDC-132462] | -20.16
11 | Cc1ccc(NC(=O)c2cc(S(=O)(=O)NC(C)(C)C)ccc2C)nc1 [TCMDC-125009] | 54.13
12 | CN(c1ncc(-c2cccc(CNCc3ccccc3O)c2)cn1)C1CCCCC1 [TCMDC-133137] | -20.17
13 | NCC1CCCN1Cc1cccc(-c2ccc(-c3nc4ccccc4[nH]3)s2)c1.O=C(O)C(F)(F)F (stereo not drawn) [TCMDC-132987] | 77.53
14 | O=C(NC1CCCCC1)N(Cc1cccc(-c2ccc(CNC3CCCC3)cc2)c1)C1CCN(Cc2ccccc2)CC1 [TCMDC-140631] | 106.7
15 | CCCNCc1ccc(-c2ccc(CN(Cc3cccs3)C(=O)C3CCN(C)CC3)cc2)nc1 [TCMDC-141526] | 99.19
16 | Nc1c2c(nc3ccc(NC(=O)CCCc4ccccc4)cc13)CCCC2 [TCMDC-139057] | 98.45
17 | Nc1nc(N)c2c(ccc3c2ccn3CC2CC2)n1 [TCMDC-123991] | 40.96
18 | O=C(Cn1c(CCc2cccc(F)c2F)nc(=O)c2ccccc21)N(Cc1ccc(-c2ccc(C(F)(F)F)cc2)cc1)C1CCN(C2CCSCC2)CC1 [TCMDC-136609] | 103.4
19 | Cc1cccc2nc(-c3ccc(-c4ccc(NC(=O)C(C)CN(C)C)cc4)s3)[nH]c12 (stereo not drawn) [TCMDC-137115] | 20.93
20 | Oc1ccc2ccccc2c1C=NNc1nc(Nc2ccccc2)nc(N2CCOCC2)n1 [TCMDC-123839] | -12.77
21 | CC1CC(NCCCNc2cc(=O)c3ccccc3[nH]2)c2c(Cl)c(Cl)cc(Cl)c21 (stereo not drawn) [TCMDC-139486] | 41.94
22 | COc1ccc(NS(=O)(=O)c2ccc(C(=O)Nc3ccc(OC(F)(F)F)cc3)cc2)cc1N1CCN(CC2CC2)CC1 [TCMDC-136298] | -1.186
23 | O=C(C=Cc1ccc(Cl)c(Cl)c1)NCCCCCN1CCC(CCNC(=O)c2cccc3ccccc23)CC1 [TCMDC-139565] | 43.11
24 | Cc1ccc(-c2nnc(Nc3ccc(CC(N)=O)cc3)c3ccccc23)cc1S(=O)(=O)NCC1CCCO1 (stereo not drawn) [TCMDC-125615] | -4.951

Row | Structure (SMILES) | % Inhibition [%]
25 | Cc1ccc(C(=O)Nc2ccc(-c3nc4ccccc4[nH]3)cc2)cc1S(=O)(=O)N1CCOCC1 [TCMDC-124532] | -13.26
26 | Cc1cc2c(cc1C(F)(F)F)N(C(=O)Nc1cnc(OCCN(C)C)c(C(F)(F)F)c1)CC2 [TCMDC-139848] | 26.2
27 | CCCNc1ccc2nccc(CCN3CCC(NCc4ccc5c(c4)NC(=O)CS5)CC3)c2n1 [TCMDC-141619] | -14.28
28 | CN(C)CCNC(=O)N1CCCN(c2ncnc3cc(-c4ccc(Cl)cc4)sc23)CC1 [TCMDC-134387] | 97.42
29 | CCOC(=O)c1c[nH]c2c(sc3cc(OC)ccc32)c1=O [TCMDC-137190] | 2.888
30 | CN1CCCN(Cc2ccc(-c3ccc(NC(=O)c4ccc(C#N)cc4)cc3)cc2)CC1 [TCMDC-132588] | 15.04
31 | CC(=O)Nc1ccc(OCCN(Cc2ccccc2C(F)(F)F)c2ccc(C#N)c(C(F)(F)F)c2)c(Cl)c1 [TCMDC-132790] | 76.06
32 | Cc1ccc(O)cc1Nc1ccnc2cc(-c3csc(CNCCN4CCOCC4)n3)ccc12 [TCMDC-138457] | 16.99
33 | COc1cc2ccccc2c(CON2C(N)=NC(N)=NC2(C)C)c1OC [TCMDC-131792] | 17.71
34 | O=S(=O)(NCCN1CCCC1)c1ccc(-c2cccc(CNCc3ccc(F)cc3)c2)cc1F [TCMDC-132275] | 25.81
35 | COc1ccc2ncc(F)c(CCN3CC(O)C(CNCc4ccc(F)cc4)C3)c2n1 (stereo not drawn) [TCMDC-136527] | 13.85
36 | O=C(NC1CC1)c1cnc(N2CCN(Cc3c(F)cccc3Cl)CC2)c(Cl)c1 [TCMDC-134607] | 20.64
37 | Cc1ccc2nc(-c3cc(-c4ccc(OCc5ccccc5)cc4)cnc3N)[nH]c2c1 [TCMDC-135839] | -50.65
38 | CC(=O)N(C)C1CCN(Cc2ccc(-c3cccc(-c4nc5ccc(F)cc5[nH]4)c3)cc2)C1 (stereo not drawn) [TCMDC-133885] | 25.2
39 | O=c1cc(NCCCNC2CCOc3c(I)cc(Cl)cc32)[nH]c2ccccc12 (stereo not drawn) [TCMDC-139489] | -10.52
40 | CC1(C)N=C(N)NC(Nc2ccc(Cl)cc2)=N1 [TCMDC-124268] | 26.51
41 | OCCN1CCN(C(=S)NC2CCCCC2)CC1 [TCMDC-123848] | -10.92
42 | Cc1c(CNCCCNc2cc(=O)c3ccccc3[nH]2)sc(C(F)F)c1Br [TCMDC-141322] | -67.17
43 | CCN1C(c2ccc(Cl)cc2)C(CNCc2ccccc2O)CC1(C)CO (stereo not drawn) [TCMDC-124672] | -22.05
44 | O=C(/C=C/c1ccc(Cl)c(Cl)c1)NCCCCCN1CCC(NC(=O)NC2CCCC2)CC1 [TCMDC-135699] | -68.94
45 | CCCc1cn2c3c(cc(C(=O)N[C@@H](Cc4ccccc4)[C@H](O)CNC4CCOCC4)cc13)N(CC)S(=O)(=O)CC2 [TCMDC-135774] | 46.67
46 | Cc1[nH]c(/C=C2\C(=O)Nc3ccc(S(=O)(=O)Cc4c(Cl)cccc4Cl)cc32)c(C)c1C(=O)N1CCC[C@@H]1CN1CCCC1 [TCMDC-125885] | 103.4
47 | CN1CCC(NCc2cccc(-c3cnc(NCc4ccccc4)nc3)c2)CC1 [TCMDC-134119] | 58.9
48 | CN(C)Cc1ccc(-c2cc3c(Nc4ccc(OCc5cccc(F)c5)c(Cl)c4)ncnc3s2)[nH]1 [TCMDC-135468] | 11.16

Row | Structure (SMILES) | % Inhibition [%]
49 | O=C(NCc1ccc(Cl)c(Cl)c1)c1ccc(-c2nc3cc(F)c(F)cc3[nH]2)cc1 [TCMDC-140460] | 62.28
50 | CC(C)COc1ccc(Cl)cc1Cc1nc(-c2nc3nc(N4CCN(C)CC4)ccc3[nH]2)cs1 [TCMDC-136876] | 6.698
51 | CCc1c(CCNCCCCCCNCCc2ccc3c(c2C)OCO3)ccc2c1OCO2 [TCMDC-132093] | 97.88
52 | Nc1nc(N)c2c(ccc3c2cnn3Cc2cccnc2)n1 [TCMDC-131932] | 23.15
53 | COC(=O)c1cccc(N2CCN(CCCNC(=O)/C(=C/C=C/c3cc4cc(Cl)c(Cl)cc4[nH]3)OC)CC2)c1 [TCMDC-139338] | 20.82
54 | C=CCOc1ccc(Cc2cnc(N)nc2N)cc1CCC [TCMDC-137639] | -18.38
55 | CC(=O)c1cccc(Nc2nc3c(C#N)c(OCc4cc(Cl)cc(Cl)c4)ccc3[nH]2)c1 [TCMDC-133766] | -0.7844
56 | NC(=O)c1cc2nc(Nc3ccc(F)cc3)nc(Nc3ccc(S(N)(=O)=O)cc3)c2[nH]1 [TCMDC-137043] | -45.2
57 | Cc1ccc2nc(-c3ccccc3)cc(NN=Cc3cccnc3)c2c1 [TCMDC-142053] | -1.228
58 | CCCCCN=C(N)c1ccc(OCCCCCOc2ccc(C(N)=NCCCCC)cc2)cc1 [TCMDC-137620] | 63.24
59 | Cc1[nH]c(C)c(-c2ccc(-c3ccc(F)cc3)cc2)c(=O)c1Cl [TCMDC-137408] | -2.511
60 | CC(=O)Nc1ccc(CN2CCC(N(C)c3ccc(NC(=O)c4cccc(C)c4)cc3)CC2)cc1 [TCMDC-134985] | -13.81
61 | CCCCCCCc1cc(=O)c2ccccc2[nH]1 [TCMDC-132026] | 46.19
62 | N#Cc1ccc2c(c1)CCN(CCC1CCC(NC(=O)Nc3cnc4ccccc4c3)CC1)C2 (stereo not drawn) [TCMDC-139440] | 3.253
63 | O=C(NCCN1CCCC1)c1cccc(-c2ccc(-c3nc4ccccc4[nH]3)s2)c1 [TCMDC-132319] | -6.335
64 | CC[C@H]1CN2CC[C@H]1C[C@H]2[C@H](O)c1cc(-c2cccc(F)c2)nc2ccc(OC)cc12 [TCMDC-141194] | 63.72
65 | CCCCNc1nc(NCCCC)c2c(C)c(Cc3ccccc3)c(NCCCC)nc2n1 [TCMDC-138062] | 134
66 | N#Cc1ccc(N2CCN(Cc3cccc(-c4cccc(-c5nc6cc(F)ccc6[nH]5)c4)c3)CC2)nc1.O=C(O)C(F)(F)F [TCMDC-133109] | -21.69
67 | Cc1occc1C(=O)Nc1nc(-c2ccccn2)nc2ccsc12 [TCMDC-135244] | 130.5
68 | CN(C)CCCn1cncc1-c1ccc2ncnc(Nc3ccc(OCc4ccccc4)cc3)c2c1 [TCMDC-138088] | 1.652
69 | Cc1ccc(OCC2CCN(c3ncc(C(=O)NC4CC4)cc3Cl)CC2)cc1 [TCMDC-134055] | 11.28
70 | CN(C)c1ccc2c(c1)Sc1cc(N(C)C)ccc1N2C(=O)CCCC(=O)O [TCMDC-125778] | 104
71 | CC(C)(C)c1nn(-c2ccccc2)c2[nH]c(=O)c(CNCCc3ccccc3)cc12 [TCMDC-125381] | 14.37
72 | O=C(NC(Nc1ccc([N+](=O)[O-])cc1)C(Cl)(Cl)Cl)c1ccc(Cl)cc1 (stereo not drawn) [TCMDC-125818] | 63.58
